Several values for one entry are separate records, joined by “and”; a condition that tells them apart may be missing. Equal entries are not always repeated. Structures can show the parent of a compound that is named as a salt. ± gives the standard deviation of the averaged measurements.
Experiments:
ES2 = test: cell viability relative to DMSO control (MTS) (fraction of DMSO control); higher = more viable cells / less growth inhibition; settings: 10 µM; 48 h
In short: (§1)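 After 24 h of growth in 96-well plates at 5000 cells per well, TOV-21G and ES2 clear cell carcinoma cells were treated for 48 h with a 367-compound […] library at 10 µM final concentration. Cell viability was measured by MTS assay and expressed relative to vehicle control wells as a fraction.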

TOV-21G = test: as above; settings: 10 µM; 48 h
In short: as §1

Cn1nnc2c(C(N)=O)ncn2c1=O [temozolomide]
cell viability (ES2): 1.2
cell viability (TOV-21G): 1.12

CC[n+]1c(/C=C/N(C)c2ccccc2)n(-c2ccccc2)c2ccc(-c3nc4ccccc4s3)cc21 [Akt Inhibitor IV]
cell viability (ES2): 0.308
cell viability (TOV-21G): 0.218

CN(Cc1cnc2nc(N)nc(N)c2n1)c1ccc(C(=O)N[C@@H](CCC(=O)O)C(=O)O)cc1 [Methotrexate]
cell viability (ES2): 1.16
cell viability (TOV-21G): 0.872

O=Cc1ccc(N2CCOCC2)cc1O
cell viability (ES2): 1.07
cell viability (TOV-21G): 0.993

Cc1nc2c(O)cccc2c(=O)[nH]1
cell viability (ES2): 1.04
cell viability (TOV-21G): 0.856

CCN(CC)CCNC(=O)c1c(C)[nH]c(/C=C2\C(=O)Nc3ccc(Cl)cc32)c1C
cell viability (ES2): 0.254
cell viability (TOV-21G): 0.222

Clc1ccccc1CNCC1CCC(CNCc2ccccc2Cl)CC1 (stereo not given)
cell viability (ES2): 0.789
cell viability (TOV-21G): 1.03

CCCCC(=O)Oc1ccccc1C(=O)O [Valeryl salicylate]
cell viability (ES2): 0.917
cell viability (TOV-21G): 1.01

Nc1ncnc2nc(-c3ccc(N4CCOCC4)nc3)cc(-c3cccc(Br)c3)c12
cell viability (ES2): 0.795
cell viability (TOV-21G): 0.484

CSc1ccc(/C=C2/C(C)=C(CC(=O)O)c3cc(F)ccc32)cc1 [Sulindac sulfide]
cell viability (ES2): 1.38
cell viability (TOV-21G): 1.3

CO[C@@H]1[C@H](OC(=O)/C=C/C=C/C=C/C=C/C(=O)O)CC[C@]2(CO2)[C@H]1[C@@]1(C)O[C@@H]1CC=C(C)C [Fumagillin]
cell viability (ES2): 0.91
cell viability (TOV-21G): 0.991

C[C@@H](Oc1cc(-c2cnn(C3CCNCC3)c2)cnc1N)c1c(Cl)ccc(F)c1Cl [crizotinib]
cell viability (ES2): 0.34
cell viability (TOV-21G): 0.333

C[S+]([O-])c1ccc(-c2nc(-c3ccc(F)cc3)c(-c3ccncc3)[nH]2)cc1 (stereo not given)
cell viability (ES2): 0.916
cell viability (TOV-21G): 0.908

COc1cccc(-c2cc(=O)c3ccccc3o2)c1N
cell viability (ES2): 0.798 and 0.451
cell viability (TOV-21G): 0.852 and 0.84

CC(C)CC(NC(=O)CNC(=O)OCc1ccccc1)C(=O)NC(Cc1ccccc1)C(=O)CCl (stereo not given)
cell viability (ES2): 0.398
cell viability (TOV-21G): 0.479

COc1cc2nc(N3CCCN(C)CC3)nc(NC3CCN(Cc4ccccc4)CC3)c2cc1OC
cell viability (ES2): 0.42
cell viability (TOV-21G): 0.454

Fc1ccc(Cl)cc1-c1nc(Nc2ccncc2)c2nccnc2n1
cell viability (ES2): 0.645
cell viability (TOV-21G): 1.08

Cn1c(=O)c2nc[nH]c2n(C)c1=O [Theophylline]
cell viability (ES2): 0.452
cell viability (TOV-21G): 0.772

Cc1ncc2ccccc2c1C#N [4-cyano-3-methylisoquinoline]
cell viability (ES2): 1.01
cell viability (TOV-21G): 1

O=C1CCC(N2C(=O)c3ccccc3C2=O)C(=O)N1 (stereo not given) [thalidomide]
cell viability (ES2): 0.958
cell viability (TOV-21G): 0.989

O=C(CCCCCCC(=O)Nc1ccccc1)NO [vorinostat]
cell viability (ES2): 0.38
cell viability (TOV-21G): 0.388

N#CCCc1ccc2c(c1)-c1[nH]c3ccc([N+](=O)[O-])cc3c1CC(=O)N2 [Alsterpaullone, 2-cyanoethyl]
cell viability (ES2): 0.893
cell viability (TOV-21G): 0.778

Cc1nc2sccn2c(=O)c1CCN1CCC(=C(c2ccccc2)c2ccc(F)cc2)CC1
cell viability (ES2): 0.963
cell viability (TOV-21G): 1.04

CCCCCCCCCCC[C@@H](C[C@@H]1OC(=O)[C@H]1CCCCCC)OC(=O)[C@H](CC(C)C)NC=O [orlistat]
cell viability (ES2): 1.08
cell viability (TOV-21G): 1.14

Cc1ccc(-c2cn3c4c(sc3n2)CCCC4)cc1 [Pifithrin-a (cyclic)]
cell viability (ES2): 1.03
cell viability (TOV-21G): 1.11

CC[C@]1(O)C[C@@H]2CN(CCc3c([nH]c4ccccc34)[C@@](C(=O)OC)(c3cc4c(cc3OC)N(C)[C@H]3[C@@](O)(C(=O)OC)[C@H](OC(C)=O)[C@]5(CC)C=CCN6CC[C@]43[C@@H]65)C2)C1 [Vinblastine sulfate]
cell viability (ES2): 0.52
cell viability (TOV-21G): 0.427

CO[C@@]12[C@H](COC(N)=O)C3=C(C(=O)C(C)=C(N)C3=O)N1C[C@@H]1N[C@@H]12 [Mitomycin C]
cell viability (ES2): 0.35
cell viability (TOV-21G): 0.213

COc1ccc(Cl)cc1C(=O)NCCc1ccc(S(=O)(=O)NC(=O)NC2CCCCC2)cc1 [Glibenclamide]
cell viability (ES2): 0.829
cell viability (TOV-21G): 0.958

Nc1cccc(-c2cc3c(Oc4cccc(O)c4)ncnc3[nH]2)c1
cell viability (ES2): 0.586
cell viability (TOV-21G): 1.03

COc1cc2ncnc(Nc3ccc(NC(=O)c4ccccc4)cc3)c2cc1OC [Aurora kinase inhibitor II]
cell viability (ES2): 1.09
cell viability (TOV-21G): 0.688

CN(C)CCCN1c2ccccc2Sc2ccc(Cl)cc21 [chlorpromazine hydrochloride]
cell viability (ES2): 0.947
cell viability (TOV-21G): 0.868

COc1cc(O)c(CC=C(C)C)c(O)c1C(=O)/C=C/c1ccc(O)cc1 [Xanthohumol]
cell viability (ES2): 1.07
cell viability (TOV-21G): 1.01

COc1cc2c(cc1OC)-c1[nH]nc(Nc3cccc(F)c3)c1C2 [PDGF receptor tyrosine kinase inhibitor IV]
cell viability (ES2): 0.288
cell viability (TOV-21G): 0.297

C=CCc1cccc(/C=N/NC(=O)CN2CCN(Cc3ccccc3)CC2)c1O
cell viability (ES2): 0.787
cell viability (TOV-21G): 0.821

O=C(Nc1cccc2cccnc12)c1ccc(N2C(=O)[C@@H]3[C@H](C2=O)[C@@H]2C=C[C@H]3C2)cc1 [IWR-1-endo]
cell viability (ES2): 0.998
cell viability (TOV-21G): 0.582

Cc1cc(Nc2cc(N3CCN(C)CC3)nc(/C=C/c3ccccc3)n2)n[nH]1
cell viability (ES2): 0.534
cell viability (TOV-21G): 0.289

CC(=N)NCc1cccc(CN)c1
cell viability (ES2): 1.15
cell viability (TOV-21G): 0.992

CSCC[C@H](NC(=O)c1ccc(NC[C@@H](N)CS)cc1-c1ccccc1)C(=O)O
cell viability (ES2): 1.55
cell viability (TOV-21G): 1

COc1c(C=O)c(O)cc2c1C(=O)c1ccccc1C2=O [Damnacanthal]
cell viability (ES2): 1.05 ± 0.021
cell viability (TOV-21G): 0.974 ± 0.19

CO[C@H]1C[C@@H]2CC[C@@H](C)[C@@](O)(O2)C(=O)C(=O)N2CCCC[C@H]2C(=O)O[C@H]([C@H](C)C[C@@H]2CC[C@@H](OC(=O)C(C)(CO)CO)[C@H](OC)C2)CC(=O)[C@H](C)/C=C(\C)[C@@H](O)[C@@H](OC)C(=O)[C@H](C)C[C@H](C)/C=C/C=C/C=C/1C [temsirolimus]
cell viability (ES2): 0.824
cell viability (TOV-21G): 0.516

CC(C)C[C@@H](C=O)NC(=O)[C@H](CC(C)C)NC(=O)[C@H](CC(C)C)NC(=O)OCc1ccccc1
cell viability (ES2): 0.298
cell viability (TOV-21G): 0.255

CNC(=O)c1cc(Oc2ccc(NC(=O)Nc3ccc(Cl)c(C(F)(F)F)c3)cc2)ccn1 [sorafenib]
cell viability (ES2): 0.402
cell viability (TOV-21G): 0.604

O=C(NCc1ccccc1)c1csc(Nc2ccncn2)n1 [Thiazovivin]
cell viability (ES2): 0.941
cell viability (TOV-21G): 1.04

CC(Cc1ccc(O)c(O)c1)C(C)Cc1ccc(O)c(O)c1 (stereo not given) [Nordihydroguaiaretic acid (NDGA)]
cell viability (ES2): 1
cell viability (TOV-21G): 0.865

CN(C)CC[C@H](CSc1ccccc1)Nc1ccc(S(=O)(=O)NC(=O)c2ccc(N3CCN(Cc4ccccc4-c4ccc(Cl)cc4)CC3)cc2)cc1[N+](=O)[O-]
cell viability (ES2): 0.713
cell viability (TOV-21G): 0.358

Cc1c2oc3c(C)ccc(C(=O)N[C@@H]4C(=O)N[C@H](C(C)C)C(=O)N5CCC[C@H]5C(=O)N(C)CC(=O)N(C)[C@@H](C(C)C)C(=O)O[C@@H]4C)c3nc-2c(C(=O)N[C@@H]2C(=O)N[C@H](C(C)C)C(=O)N3CCC[C@H]3C(=O)N(C)CC(=O)N(C)[C@@H](C(C)C)C(=O)O[C@@H]2C)c(N)c1=O [Actinomycin D]
cell viability (ES2): 0.584
cell viability (TOV-21G): 0.456

CC#C[C@]1(O)CC[C@H]2[C@@H]3CCC4=CC(=O)CCC4=C3[C@@H](c3ccc(N(C)C)cc3)C[C@@]21C [Mifepristone]
cell viability (ES2): 1.04
cell viability (TOV-21G): 0.846

O=c1c2ccccc2[nH]c(=S)n1CCN1CCC(=C(c2ccc(F)cc2)c2ccc(F)cc2)CC1 [Diacylglycerol kinase inhibitor II]
cell viability (ES2): 1.09
cell viability (TOV-21G): 1.13

CC(=O)O[C@H]1C(=O)[C@@]2(C)[C@H]([C@H](OC(=O)c3ccccc3)[C@]3(O)C[C@H](OC(=O)[C@H](O)[C@@H](NC(=O)c4ccccc4)c4ccccc4)C(C)=C1C3(C)C)[C@]1(OC(C)=O)CO[C@@H]1C[C@@H]2O [Paclitaxel]
cell viability (ES2): 0.467
cell viability (TOV-21G): 1.25

N#C/C(=C\c1ccc2oc(=O)[nH]c2c1)C(=O)c1ccc(O)c(O)c1
cell viability (ES2): 0.972
cell viability (TOV-21G): 1.13

Reference: the supplement of paper PMC12669797
